Screening data (PubChem)
In the library only some 3.1% were active in any assay of this set; here they are far more common.
RAD54 inh – blocks human RAD54 Holliday junction branch migration; Q92698; FAM/BHQ fluorescence; inhibition, % at 10.4 µM; actives 0.14% (n = 360,000); AID 602329;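 active = mean normalized replicate activity at least 40 and at least half of replicates scoring 40 or more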;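 note: 0% = median of neutral control wells and 100% = median of positive control wells; inhibitors cause a drop in the FAM fluorescence signal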
MLL AF4-AF9 inh – inhibitors of human MLL-AF4/AF9 interaction | actives 0.47% (n = 350,000) | AID 651704 | P42568 | inhibition, % at 10 µM | AlphaScreen, biotin-AF4 peptide binding to FLAG-AF9;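 active = every replicate reaching a set inhibition limit, whatever the replicate mean, cut at about 25% in these data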;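 note: 0% = plate neutral control median and 100% = total signal loss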
dFosB act – activators of mouse delta FosB homodimer; P13346; purified delta FosB, TAMRA-CDK5 oligo fluorescence polarization; percent of positive-control signal above neutral wells; activation, % at 25 µM; actives 0.99% (n = 340,000); AID 493131;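 active = mean activation above about 17%, with every replicate also reaching it, limit read from the data, passing the limit was not always enough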
DENV2 CPE rescue – DENV2-induced cell death inhibition | DENV2-infected cells, cytopathic effect rescue, plate reader | CPE inhibition, % at 9.99 µM | actives 1.7% (n = 350,000); in the data active = CPE inhibition above about 20%, passing the limit was not always enough; tested in BHK-21 cells;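 note: 0% = median of neutral control wells and 100% = median of positive control wells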
GSIS activator – primary screen for activators of insulin secretion dependent on glucose, INS-1E cells, GLuc reporter luminescence; INS-1E GLuc reporter insulin secretion, 2-3 h; actives 0.61% (n = 370,000); activation, % at 16.6 µM;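 active = lowest replicate activation of at least 40%, so every replicate reaches that level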;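 note: 0% = median of neutral control wells and 100% = median of IBMX positive control wells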
RAD52 inh – blocks human RAD52 DNA annealing | P43351 | AID 651710 | inhibition, % at 18.7 µM | actives 0.46% (n = 360,000) | recombinant RAD52 DNA annealing, FRET fluorescence;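 active = every replicate showing at least 50% inhibition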
Target sequence (P43351 whole entry, looked up): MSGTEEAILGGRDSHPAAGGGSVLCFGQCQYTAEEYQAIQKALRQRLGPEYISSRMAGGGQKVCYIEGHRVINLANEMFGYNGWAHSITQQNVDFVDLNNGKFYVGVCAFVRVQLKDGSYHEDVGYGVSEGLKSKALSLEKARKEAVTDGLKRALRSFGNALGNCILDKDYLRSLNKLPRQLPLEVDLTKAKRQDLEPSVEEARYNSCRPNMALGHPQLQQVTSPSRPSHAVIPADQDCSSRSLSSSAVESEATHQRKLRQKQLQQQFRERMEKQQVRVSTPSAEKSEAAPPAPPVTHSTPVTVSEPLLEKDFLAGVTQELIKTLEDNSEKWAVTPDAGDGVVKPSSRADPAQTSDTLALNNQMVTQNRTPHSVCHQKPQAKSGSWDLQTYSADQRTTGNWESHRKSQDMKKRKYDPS
* = called active by the depositor; ? = inconclusive; nt = not tested or not shown; ! = not confirmed by another sample.

SMILES | RAD54 inh | MLL AF4-AF9 inh | dFosB act | DENV2 CPE rescue | GSIS activator | RAD52 inh
Cc1ccc(S(=O)(=O)c2ncccc2[N+](=O)[O-])cc1 | 36 | 3 | -7 | 0 | 65* | -17
COc1ccc(C(CCNCc2ccc(F)cc2)c2ccc(F)cc2)cc1 (stereo not drawn) | nt | 2 | -5 | 7 | -38 | -29
C=CCc1cccc(/C=N/NC(=O)c2ccc3nc[nH]c3c2)c1O | 11 | 6 | 19* | -4 | -23 | -3
CO[C@H]1CN(C)C(=O)c2ccc(NC(=O)c3ccccc3)cc2OC[C@H](C)N(C(=O)CN(C)C)C[C@H]1C | -3 | -4 | nt | 29* | 11 | -4
CC(C)(O)C#Cc1ccc([C@H]2[C@H](CO)N3CCCCN(C(=O)c4ccc(F)cc4)C[C@@H]23)cc1 | 11 | 1 | nt | 21* | 2 | -10
CC(C)(O)C#Cc1ccc([C@@H]2[C@H]3CN(S(C)(=O)=O)CCCCN3[C@H]2CO)cc1 | -5 | nt | nt | nt | 0 | nt
C[C@H]1CN([C@@H](C)CO)C(=O)c2cc(-c3ccc(C#N)cc3)cnc2O[C@@H]1CN(C)C(=O)CN(C)C | -3 | -2 | nt | -1 | -2 | 3
C[C@@H]1CN([C@@H](C)CO)C(=O)c2cccc(NC(=O)C3CCCCC3)c2O[C@@H]1CN(C)C(=O)NC1CCCCC1 | 2 | -4 | -9 | 33*! | -3 | 3
O=S(=O)(c1ccc(-c2ccccc2)cc1)N1C[C@@H]2N[C@H](C1)[C@@H]2c1ccc(-c2cccnc2)cc1 | nt | 2 | nt | -7 | 23 | 73*
Cc1ccc2c(c1)c1c3n2CCN(C(=O)CN2CCN(C)CC2)C3CCC1 (stereo not drawn) | 21 | nt | 2 | nt | nt | nt
CN1c2ccc(-c3ccccc3F)cc2[C@H]2[C@H](CCN2S(=O)(=O)c2ccccc2)[C@@H]1CO | -10 | 0 | nt | 21* | -1 | 13
COc1cccc(S(=O)(=O)N[C@@H]2CC[C@H](CCNC(=O)Nc3cc(F)ccc3F)O[C@H]2CO)c1 | -2 | 7 | nt | 0 | -17 | -8
CC(C)(C)OC(=O)N[C@@H](CC(=O)OCc1ccccc1)C(=O)O | nt | 0 | -4 | -4 | 1 | -7
O=C(OCCC12CC3CC(CC(C3)C1)C2)c1ccc(NCc2cc(O)ccc2O)cc1 | nt | 28* | -10 | 8 | 49 | -16
O=C(Nc1ccccc1)N1C[C@@H]2[C@H](c3ccccc31)[C@@H](CO)N2Cc1ccccc1Cl | -4 | 1 | nt | 37* | -23 | 6
O=C(/C=C/C(Cl)(Cl)Cl)Nc1ccc(Cl)cc1 | nt | 5 | -2 | -8 | 170* | -4
O=C(NCCOC(=O)c1ccc([N+](=O)[O-])cc1)c1cccnc1 | nt | -1 | -3 | 6 | -2 | -6
C[C@@H]1CN([C@H](C)CO)S(=O)(=O)c2ccc(C#CCN(C)C)cc2O[C@H]1CN(C)Cc1cccnc1 | -2 | 0 | nt | -8 | 2 | -5
C[C@@H]1CN([C@@H](C)CO)C(=O)Cc2cc(N(C)C)ccc2O[C@H]1CN(C)Cc1ccccc1 | 4 | 14 | nt | -1 | 1 | -1
CO[C@@H]1CN(C)C(=O)c2ccc(NC(=O)NC(C)C)cc2OC[C@@H](C)N(CCC(F)(F)F)C[C@@H]1C | 0 | -3 | nt | 33* | -10 | 4
C[C@@H]1CCCCO[C@H](CN(C)C(=O)Nc2cccc3ccccc23)[C@H](C)CN([C@@H](C)CO)C(=O)c2cc(N(C)C)ccc2O1 | -7 | ? | nt | 3 | -20 | -3
C[C@@H]1CN([C@@H](C)CO)C(=O)CCCn2nncc2CO[C@H]1CN(C)C(=O)Nc1ccc(N2CCN(C)CC2)cc1 | 6 | 12 | nt | 15 | 11 | 58*!
C[C@@H]1CN([C@@H](C)CO)C(=O)c2cc(C#CCN(C)C)cnc2O[C@@H]1CN(C)C(=O)c1cccc(F)c1 | 0 | -5 | nt | -1 | 8 | 2
CCNC(=O)[C@@H]1[C@@H](CO)[C@@H]2Cn3c(ccc(-c4ccccc4F)c3=O)[C@H]1N2C(=O)CC | 2 | 1 | nt | ? | 0 | 101*
Cc1ccc(NC(=O)CN(C(=O)N2CCN(C)CC2)S(=O)(=O)c2ccc(C)cc2)cc1 | 1 | -1 | 3 | 2 | 45* | -5
SMILES | RAD54 inh | MLL AF4-AF9 inh | dFosB act | DENV2 CPE rescue | GSIS activator | RAD52 inh
Nc1nccnc1C(=O)OCC(=O)c1ccc[nH]1 | -12 | 0 | -2 | 33* | 3 | -5
C[C@H]1CN([C@@H](C)CO)C(=O)c2cccc(NC(=O)Nc3ccc4c(c3)OCO4)c2O[C@H]1CN(C)C(=O)NC1CCCCC1 | 9 | 11 | nt | -5 | -17 | 12
N#Cc1cc(-c2ccccc2)nc(Oc2ccc(Cl)cc2)n1 | nt | nt | -1 | nt | -14 | nt
Cn1cnc(S(=O)(=O)N2CC[C@@H]3[C@H](CO)Nc4ccc(C#Cc5ccccc5F)cc4[C@@H]32)c1 | 2 | 3 | nt | ? | 3 | -31
C[C@@H]1CCCCO[C@H](CN(C)C(=O)Nc2ccc(C(F)(F)F)cc2)[C@@H](C)CN([C@H](C)CO)C(=O)c2cc(NC(=O)C3CCCCC3)ccc2O1 | -15 | 1 | nt | 0 | 0 | -9
N#C[C@@H]1[C@@H](c2ccc(/C=C/c3ccccc3)cc2)[C@@H](CO)N1C(=O)C1CCCC1 | 2 | -2 | nt | 26* | 12 | 3
COc1cccc(NC(=O)Nc2ccc3c(c2)C(=O)N(C)C[C@H](OC)[C@H](C)CN(C)[C@@H](C)CO3)c1 | 0 | 14 | nt | 7 | 1 | 93*
CN1CCN(C(=O)CCCN2C(=O)/C(=C/c3cccc(Br)c3)SC2=S)CC1 | -7 | 27* | 6 | -6 | -7 | -5
O=C(COC(=O)c1cc(-c2cccs2)nn1-c1ccccc1)Nc1cccc([N+](=O)[O-])c1 | -11 | -2 | -4 | 2 | -2 | -17
CC(=Nc1ccc(C)cc1)c1sc2ccccc2c1O | nt | nt | -8 | nt | 2 | nt
COc1ccc(S(=O)(=O)N2C[C@H](O)COC[C@H]3O[C@@H](CC(=O)NCCCN4CCOCC4)CC[C@@H]32)cc1 | -7 | -3 | nt | -23 | 3 | 8
CCCNC(=O)N1CC2(CN(S(=O)(=O)c3cccc(OC)c3)C2)c2c(n(C)c3cc(OC)ccc23)[C@H]1CO | nt | -2 | nt | 41* | 5 | nt
O=S(=O)(c1ccc(-c2csc(Nc3ccc(Br)cc3)n2)cc1)N1CCCC1 | nt | nt | 1 | nt | 89* | nt
C(/C=C/c1ccccn1)=C\c1ccccc1 | nt | 0 | 0 | 6 | 9 | -14
O=c1c2ccccc2oc2ccc(C#CC3(O)CCCCC3)cc12 | -9 | -16 | -12 | 1 | -1 | -19
Cc1noc(C)c1NC(=O)Nc1ccc2c(c1)C(=O)N([C@@H](C)CO)C[C@H](C)[C@H](CN(C)C(=O)NC(C)C)O2 | 2 | -2 | nt | 2 | 24 | -1
O=C(C[C@@H]1CC[C@H]2[C@@H](COC[C@@H](O)CN2C(=O)Nc2ccc(F)cc2)O1)NCCCN1CCOCC1 | -3 | 31* | nt | 3 | -2 | -2
CCS(=O)(=O)N1CCCCN2[C@H](CO)[C@@H](c3ccc(-c4ccc(C#N)cc4)cc3)[C@@H]2C1 | 4 | 5 | nt | 65* | 25 | -105
CCC(=O)N1CC2(C1)[C@H](c1ccc(-c3cccc(OC)c3)cc1)[C@@H](CO)N2C(C)=O | nt | -1 | nt | -10 | -2 | -15
